Test [1] in a line: cAMP Responsive Elements (CRE) small molecule antagonists, cell-based qHTS assay: qHTS cell viability counter screen (AID 2060913). Also: nearly all actives have a fitted effect of over 40% in size. Put shortly:
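HEK293T CRE-bla, 2,000 cells/well, 18 h preincubation; cpd in DMSO + NKH477 0.25 uM final, 3 h 37 C/5% CO2; LiveBLAzer 2 h RT, then CellTiter-Glo 30 min RT, luminescence.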
A general note: In qHTS, concentration-response curves come from the screen itself.

Test [2] can be described thus: cAMP Responsive Elements (CRE) small molecule agonists, cell-based qHTS assay: qHTS cell viability counter screen (AID 2060914).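 Also: viability read after 3 h of compound exposure; nearly all actives have a fitted effect of over 50% in size.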 The gist of the method:
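CRE-bla HEK 293T cells, plated 18 h at 37 °C, were exposed to compounds for 3 h at 37 °C/5% CO2. Viability was then measured in the same wells by CellTiter-Glo luminescence after 30 min at room temperature.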

Each structure is given as a SMILES string. Values joined by “and” are separate entries in the source; they are usually repeats but may differ in a detail not shown here. Equal entries are not always repeated. Inconclusive results are not listed. Values without a mark were called inactive. Active and inactive are the calls of the source. Calls follow the shape of the dose curve; as a rule, active = well fitted cell-killing curve with a large enough effect in the repeat runs; inconclusive = weak or mixed curves, or effect the other way; inactive = flat fitted curve, though single readings scatter.
% is scaled to controls: 0 for no effect and ±100 for the full control effect; potency is read from the fitted curve at half-maximal effect.

For the compound `COc1ccccc1OCC(O)CO` (stereo not drawn), the Potency entry in test [1] and in test [2] was “inactive” each time.
In the case of `Cc1cccc(Nc2ccccc2C(=O)O)c1C`, the Potency entry in test [1] and in test [2] was “inactive” throughout.
Take `N#CCCOCCOCCC#N`: the Potency result in test [1] and in test [2] was “inactive” each time.
`CCCCCCCC(=O)OC`: the Potency result in test [1] and in test [2] was “inactive” each time.
For `On1ccccc1=S`, the Potency in test [1] is 9.59 µM (active). For the same compound, in test [2], the Potency entry is “inactive”.
The corresponding values for `CCNC(=O)C1CC(C)CCC1C(C)C` (stereo not drawn) are “inactive” and “inactive”.
Consider `O=C(O)c1c(Cl)ccc(Cl)c1Cl`, for which the Potency result in test [1] and in test [2] was “inactive” each time.
Consider `CC(C)=CCC[C@](C)(O)[C@@H]1CC=C(C)CC1`, for which the Potency result in test [1] and in test [2] was “inactive” in each case.
As to `CCCCOCCO`, the Potency entry in test [1] and in test [2] was “inactive” each time.
On to `CN(C1CCCCC1)S(=O)(=O)c1ccccc1N`, for which the Potency result in test [1] and in test [2] was “inactive” throughout.
In the case of `CC(=O)N1CCN(c2ccc(OC[C@H]3CO[C@](Cn4ccnc4)(c4ccc(Cl)cc4Cl)O3)cc2)CC1`, the Potency is 54.5 µM (active) in test [1] and 68.6 µM (active) in test [2].
The corresponding values for `NC(=O)NC(N)=O` are “inactive” and “inactive”.
`CC(C)(C)NC(=O)[C@@H]1CN(Cc2cccnc2)CCN1C[C@@H](O)C[C@@H](Cc1ccccc1)C(=O)N[C@H]1c2ccccc2C[C@H]1O`: the Potency entry in test [1] and in test [2] was “inactive” in each case.
Take `O=C(O)c1ccc(O)cc1O`: the Potency result in test [1] and in test [2] was “inactive” each time.
On to `Brc1ccc(-c2ccccc2)cc1`, for which the Potency entry in test [1] and in test [2] was “inactive” in each case.
For `CCOC(=O)c1cccnc1`, the Potency entry in test [1] and in test [2] was “inactive” throughout.
`O=C(O)CNCC(=O)O`: the viability change, negative = cytotoxic in test [1] is 19.6% [at 8.39 µM]. Also, the activity change, negative = cytotoxicity in test [2] is -11.1% [at 8.39 µM].
For the compound `CCOC(=O)CS`, the Potency result in test [1] and in test [2] was “inactive” throughout.
For `c1ccc(-c2ccc(-c3ccccc3)cc2)cc1`, in test [1], the viability change, negative = cytotoxic was 0.929% [at 18.9 µM]. Also, the activity change, negative = cytotoxicity in test [2] is 0.504% [at 18.9 µM].
As to `CN=C(NC#N)NCCSCc1nc[nH]c1C`, the Potency result in test [1] and in test [2] was “inactive” throughout.
Consider `Cc1cc(Cc2cc(C)cc(C(C)(C)C)c2O)c(O)c(C(C)(C)C)c1`, for which the Potency was 54.8 µM (active) and 40.3 µM (active) in test [1]; 34.6 µM (active) and 54.5 µM (active) in test [2].
Turning to `C#C[C@]1(O)CC[C@H]2[C@@H]3CCC4=CC(=O)CC[C@@H]4[C@H]3CC[C@@]21C`, the Potency entry in test [1] and in test [2] was “inactive” each time.
As to `CC(C)(CO)C(O)C(=O)NCCCO` (stereo not drawn), the Potency entry in test [1] and in test [2] was “inactive” each time.
With `CC1(C)[C@@H]2CC[C@@]1(C)C(=O)C2`, the Potency entry in test [1] and in test [2] was “inactive” each time.
`CS(=O)(=O)O`: the Potency entry in test [1] and in test [2] was “inactive” throughout.
Turning to `CC1=CC(=C(c2ccc(N)cc2)c2ccc(N)cc2)C=CC1=N`, in test [1], the viability change, negative = cytotoxic was -2.05% [at 8.39 µM]. In addition, the activity change, negative = cytotoxicity in test [2] is -0.199% [at 8.39 µM].
The corresponding values for `CC1(C)CC(OC(=O)CCCCCCCCC(=O)OC2CC(C)(C)NC(C)(C)C2)CC(C)(C)N1` are -1.62% [at 18.9 µM] and 1.68% [at 18.9 µM].
With `CC(C)O.CC(C)O.CCOC(=O)/C=C(\C)O.CCOC(=O)/C=C(\C)O.[Ti]`, the Potency result in test [1] and in test [2] was “inactive” throughout.
On to `O=S(=O)(O)c1ccc(N=Nc2c(O)ccc3cc(S(=O)(=O)O)ccc23)cc1`, for which the Potency entry in test [1] and in test [2] was “inactive” each time.
Turning to `O=C1CCCN1CCO`, the Potency result in test [1] and in test [2] was “inactive” each time.
Turning to `O=NO`, the Potency entry in test [1] and in test [2] was “inactive” throughout.
`CC(C)(Oc1ccc(CCNC(=O)c2ccc(Cl)cc2)cc1)C(=O)O`: the Potency entry in test [1] and in test [2] was “inactive” each time.
Take `C=C1[C@H]2CC[C@@H]3[C@H]2C(C)(C)CCC[C@]13C`: the Potency result in test [1] and in test [2] was “inactive” in each case.
On to `Nc1ccccn1`, for which the Potency result in test [1] and in test [2] was “inactive” throughout.
Consider `Cc1cc(C)c(C=O)c(C)c1`, for which the Potency entry in test [1] and in test [2] was “inactive” in each case.
Regarding `CC(C)(C)C(O)/C=C/c1ccc2c(c1)OCO2` (stereo not drawn), the Potency entry in test [1] and in test [2] was “inactive” throughout.
Consider `O=C(c1ccc(O)c(O)c1)c1ccc(O)cc1O`, for which the Potency result in test [1] and in test [2] was “inactive” throughout.
On to `CCCCC(CC)C(=O)OC(C)C` (stereo not drawn), for which the Potency entry in test [1] and in test [2] was “inactive” throughout.
For the compound `C=CC(=O)OCC(CO)(COCC(COC(=O)C=C)(COC(=O)C=C)COC(=O)C=C)COC(=O)C=C`, the Potency in test [1] is 30.3 µM (active); in test [2] it was 42.7 µM (active).
The corresponding values for `CCOC(=O)O[C@]1(C(=O)OCCl)CC[C@H]2[C@@H]3CCC4=CC(=O)C=C[C@]4(C)[C@H]3[C@@H](O)C[C@@]21C` are “inactive” and “inactive”.
As to `CC(C[N+](C)(C)C)OC(N)=O` (stereo not drawn), the Potency result in test [1] and in test [2] was “inactive” throughout.
In the case of `N[C@H]1C(O)O[C@H](CO)[C@H](O)[C@@H]1O` (stereo partly drawn), the Potency entry in test [1] and in test [2] was “inactive” throughout.
In the case of `CC1=CCC2CC1C2(C)C` (stereo not drawn), the Potency result in test [1] and in test [2] was “inactive” each time.
Turning to `O=[N+]([O-])c1ccc2ncccc2c1`, the Potency entry in test [1] and in test [2] was “inactive” in each case.
On to `O=C(O)CCCCCCCCCCCC(=O)O`, for which the Potency entry in test [1] and in test [2] was “inactive” each time.
With `O=C(O)CCNC(=O)c1ccc(N=Nc2ccc(O)c(C(=O)O)c2)cc1`, the Potency entry in test [1] and in test [2] was “inactive” throughout.
In the case of `CCCCCCCCCCCCCO`, the Potency entry in test [1] and in test [2] was “inactive” throughout.
As to `COc1cc(NS(=O)(=O)c2ccc(N)cc2)nc(C)n1`, the Potency entry in test [1] and in test [2] was “inactive” throughout.
For the compound `Nc1c[n+](N2CCOCC2)no1`, the Potency result in test [1] and in test [2] was “inactive” each time.
Take `CCCCN(CCCC)C(=S)SSC(=S)N(CCCC)CCCC`: the Potency entry in test [1] and in test [2] was “inactive” throughout.
As for `CCCCOC(=O)c1ccc(O)cc1`, the Potency entry in test [1] and in test [2] was “inactive” throughout.
Take `O=Cc1ccc(O)c(O)c1O`: the Potency entry in test [1] and in test [2] was “inactive” each time.
With `CCC(C(=O)OCCN1CCOC(c2ccccc2)C1C)c1ccccc1` (stereo not drawn), the Potency result in test [1] and in test [2] was “inactive” in each case.
As to `CN(C)c1ccc(C=O)cc1`, the Potency result in test [1] and in test [2] was “inactive” each time.

The values are drawn from PubChem BioAssay (Tox21).
